Values joined by “and” are separate entries in the source; they are usually repeats but may differ in a detail not shown here. Equal values may be shown once. Results filed as inconclusive are left out. Values without a mark were called inactive. Active and inactive are the calls of the source. The call rests on the fitted dose curve; in most records, active means well fitted curve in the direction sought with a large enough effect; inconclusive means small, poorly fitted or top-dose-only effect, or another doubt; inactive means no such curve, though single readings can be large or run the other way. Where a SMILES comes first, the peptide text is derived from it. Bridges are numbered along the chain shown (N, C = ends). [ ]: non-standard residue; d: D form. The star is where a group is joined. X2 = CC[C@H](C)CCCCC(=O)*; Dab = NCC[C@H](N)C(=O)O
Assay: qHTS Assay for Identifying Gametocytocidal Compounds (AID 743244);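 on max response: actives lower the fluorescent signal which means gametocytes are killed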
Details: P. falciparum 3D7 stage III-V gametocytes, alamarBlue, 72 h; max response: stronger effect = lower value
Outline: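 A resazurin-based viability read-out was applied to mature P. falciparum gametocytes: 72 h compound treatment, then 24 h dye incubation, with falling fluorescence signalling gametocytocidal effect.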
On the % scale 0 is the no-effect control and ±100 the full control effect; potency means the concentration at half of the fitted maximal effect.

Question: With `CCCCc1cc2c(=O)c(C(=O)OC)c[nH]c2cc1OCc1ccccc1` as the compound, how does the max response read?
Answer: The max response was 5.7%.

Question: Which max response does the source give for `NNc1nnc(Cc2ccncc2)c2ccccc12` here?
Answer: The max response was 1.86%.

Question: Which max response does the source give for `CC(=O)N[C@@H](C=O)[C@H](O)[C@H](O)[C@@H](O)CO` here?
Answer: Its max response is -5.02% and 7.73%.

Question: With `CCN(CC)c1ccc(C(=C2C=CC(=[N+](CC)CC)C=C2)c2ccccc2)cc1` as the compound, how does the Potency read?
Answer: Its Potency is 11.2 µM (active).

Question: For `CC(=O)O[C@H]1CC[C@@]2(C)C(=CC[C@H]3[C@@H]4CC[C@H](C(C)=O)[C@@]4(C)CC[C@@H]32)C1`, which max response is on record?
Answer: The max response was 3.94%.

Question: For `O=P(O)(O)C(O)(Cc1cnc2ccccn12)P(=O)(O)O`, which max response is on record?
Answer: Its max response is -4.82%.

Question: Which max response does the source give for `CCCC(=O)O[C@]1(C(=O)COC(=O)CC)[C@@H](C)C[C@H]2[C@@H]3CCC4=CC(=O)C=C[C@]4(C)[C@@]3(F)[C@@H](O)C[C@@]21C` here?
Answer: Its max response is -15.1%.

Question: Which max response does the source give for `NCCC(=O)[N-][C@@H](Cc1cnc[nH]1)C(=O)O.[Zn]` here?
Answer: Its max response is 14.2%.

Question: Which max response does the source give for `CCCCCCCCCCCCCCCC(=O)OC/C=C(C)/C=C/C=C(C)/C=C/C1=C(C)CCCC1(C)C` here?
Answer: Its max response is -4.83%.

Question: For `CCC[C@@]1(CCc2ccccc2)CC(O)=C([C@H](CC)c2cccc(NS(=O)(=O)c3ccc(C(F)(F)F)cn3)c2)C(=O)O1`, which max response is on record?
Answer: The max response was 14.3%.

Question: With `C[N+](C)(CCCCCC[N+](C)(C)C1c2ccccc2-c2ccccc21)C1c2ccccc2-c2ccccc21` as the compound, how does the max response read?
Answer: Its max response is -0.956%.

Question: With `COc1ccc(C2NC(=S)N3C(c4ccc(OC)c(OC)c4)NC(=S)N23)cc1OC` (stereo not given) as the compound, how does the Potency read?
Answer: Its Potency is 0.0023 µM (active).

Question: With `NCCCC[C@H](NC(=O)[C@@H]1CCCN1C(=O)[C@@H]1CSSC[C@H](NC(=O)CNC(=O)CNC(=O)CN)C(=O)N[C@@H](Cc2ccc(O)cc2)C(=O)N[C@@H](Cc2ccccc2)C(=O)N[C@@H](CCC(N)=O)C(=O)N[C@@H](CC(N)=O)C(=O)N1)C(=O)NCC(N)=O` (H-GGGCYFQNCPKG-NH2; disulfide 4-9) as the compound, how does the max response read?
Answer: The max response was -2%.

Question: With `NC(=O)C[C@@H](N)C(=O)O` as the compound, how does the max response read?
Answer: The max response was -9.98%.

Question: With `c1ccc2c(CCC3CCNCC3)c[nH]c2c1` as the compound, how does the max response read?
Answer: Its max response is -9.29%.

Question: With `C[C@]12CC[C@@H]3c4ccc(OS(=O)(=O)O)cc4CC[C@H]3[C@@H]1CCC2=O` as the compound, how does the max response read?
Answer: Its max response is -15.6%.

Question: Which max response does the source give for `CCCC1([C@H](O)C/C=C/[C@H]2[C@H](O)CC(=O)[C@@H]2CCCCCCC(=O)OC)CCC1` here?
Answer: The max response was 2.12%.

Question: For `CC[C@H](C)CCCCC(=O)N[C@@H](CCN)C(=O)N[C@H](C(=O)N[C@@H](CCN)C(=O)N[C@H]1CCNC(=O)[C@H]([C@@H](C)O)NC(=O)[C@H](CCN)NC(=O)[C@H](CCN)NC(=O)[C@H](CC(C)C)NC(=O)[C@@H](CC(C)C)NC(=O)[C@H](CCN)NC1=O)[C@@H](C)O` (X2-[Dab]T[Dab][Dab][Dab][dL]L[Dab][Dab]T; lactam 4-C), which max response is on record?
Answer: The max response was 13.6%.

Question: Which max response does the source give for `CC(C)(C)CC(=O)OCC(=O)[C@@]12OC(C)(C)O[C@@H]1C[C@H]1[C@@H]3CCC4=CC(=O)C=C[C@]4(C)[C@@]3(F)[C@@H](O)C[C@@]12C` here?
Answer: The max response was -15%.

Question: With `COC[C@H](c1ccc(C(F)(F)F)cc1)N1CCN(C2(C)CCN(C(=O)c3c(C)ncnc3C)CC2)C[C@H]1C` as the compound, how does the max response read?
Answer: Its max response is -5.74%.

Question: With `C/C(=C(/CCO)SSCC1CCCO1)N(C=O)Cc1cnc(C)nc1N` (stereo not given) as the compound, how does the max response read?
Answer: The max response was 4.64% and -7.81%.

Question: Which max response does the source give for `C/C(=C(\CCOC(=O)c1ccccc1)SS/C(CCOC(=O)c1ccccc1)=C(/C)N(C=O)Cc1cnc(C)nc1N)N(C=O)Cc1cnc(C)nc1N` here?
Answer: Its max response is 9.71%.

Question: With `COC(=O)C1=C(C)NC(C)=C(C(=O)O[C@H]2CCN(Cc3ccccc3)C2)[C@H]1c1cccc([N+](=O)[O-])c1` as the compound, how does the max response read?
Answer: The max response was 22.4%.

Question: For `CNC[C@@H]1CC[C@@H](N)[C@@H](O[C@H]2[C@H](O)[C@@H](O[C@H]3OC[C@](C)(O)[C@H](NC)[C@H]3O)[C@H](N)C[C@@H]2N)O1`, which max response is on record?
Answer: Its max response is -11.2%.

Question: Which max response does the source give for `CCC(c1ccccc1)c1noc(CCN(CC)CC)n1` (stereo not given) here?
Answer: The max response was 15%.

Question: Which max response does the source give for `CC(CN(C)C)CN1c2ccccc2S(=O)(=O)c2ccccc21` (stereo not given) here?
Answer: Its max response is -15.2%.

Question: For `CC1(S(=O)(=O)O)CC(=O)c2ccccc2C1=O` (stereo not given), which Potency is on record?
Answer: Its Potency is 6.31 µM (active).

Question: Which max response does the source give for `CN1CC(O)c2cc(N=NC(N)=O)c(O)cc21` (stereo not given) here?
Answer: The max response was -4.67%.

Question: For `Cc1c(O)cc2c(c1C)O[C@](C)(CCC[C@H](C)CCC[C@H](C)CCCC(C)C)CC2`, which max response is on record?
Answer: The max response was -0.611%.

Question: Which max response does the source give for `COc1ccc(C(=O)Nc2ccccc2CCC2CCCCN2C)cc1` (stereo not given) here?
Answer: Its max response is 14.2%.

Question: Which max response does the source give for `CO[C@H]1[C@@H](O)[C@H](N)[C@@H](O[C@H]2O[C@H]([C@H](C)N)CC[C@H]2N)[C@H](O)[C@@H]1N(C)C(=O)CN` here?
Answer: Its max response is 15.1%.

Question: Which max response does the source give for `CC1=C(C(=O)OCCN(Cc2ccccc2)c2ccccc2)C(c2cccc([N+](=O)[O-])c2)C(P2(=O)OCC(C)(C)CO2)=C(C)N1` (stereo not given) here?
Answer: The max response was 12.9%.

Question: For `CCOC(=O)Cc1cccc(-c2cc(CCCCCCc3ccc(O[C@H]4O[C@H](COC(C)=O)[C@@H](OC(C)=O)[C@H](OC(C)=O)[C@@H]4OC(C)=O)c(-c4cccc(CC(=O)OCC)c4)c3)ccc2O[C@H]2O[C@H](COC(C)=O)[C@@H](OC(C)=O)[C@H](OC(C)=O)[C@@H]2OC(C)=O)c1`, which max response is on record?
Answer: The max response was -24.7%.

Question: Which max response does the source give for `O=C[C@H](O)[C@@H](O)[C@H](O)[C@H](O)CO` here?
Answer: Its max response is -1.25%.

Question: With `C1CNCCN1` as the compound, how does the max response read?
Answer: The max response was -4.23%.

Question: Which max response does the source give for `CN[C@@H]1CCc2[nH]c3ccc(C(N)=O)cc3c2C1` here?
Answer: The max response was -0.658%.

Question: Which max response does the source give for `CCCCC(=O)O` here?
Answer: Its max response is -7.14% and 15.8%.

Question: Which max response does the source give for `CO[C@H]1C[C@H](O[C@H]2[C@H](C)O[C@@H](O[C@@H]3/C(C)=C/C[C@@H]4C[C@@H](C[C@]5(C=C[C@H](C)[C@@H](C6CCCCC6)O5)O4)OC(=O)[C@@H]4C=C(C)[C@@H](O)[C@H]5OC/C(=C\C=C\[C@@H]3C)[C@]54O)C[C@@H]2OC)O[C@@H](C)[C@@H]1O` here?
Answer: Its max response is -11.6%.

Question: Which Potency does the source give for `C=CCNC1=C2C[C@@H](C)C[C@H](OC)[C@H](O)[C@@H](C)/C=C(\C)[C@H](OC(N)=O)[C@@H](OC)/C=C\C=C(/C)C(=O)NC(=CC1=O)C2=O` here?
Answer: The Potency was 2.82 µM (active).

Question: Which max response does the source give for `CC1(C)C2CC[C@]3(C)[C@H](C(=O)C=C4[C@@H]5C[C@@](C)(C(=O)O)CC[C@]5(C)CC[C@]43C)[C@@]2(C)CC[C@@H]1O[C@H]1O[C@H](C(=O)O)[C@@H](O)[C@H](O)[C@H]1O[C@@H]1O[C@H](C(=O)O)[C@@H](O)[C@H](O)[C@H]1O` (stereo not given in full) here?
Answer: Its max response is -0.804%.

— PubChem BioAssay (NCATS)
